# Experimental data published in ChEMBL document CHEMBL1157539, “Thousands of chemical starting points for antimalarial lead identification” (Nature, 2010).
# Test system: Plasmodium falciparum
# Assay: GSK_TCMDC: Inhibition of Plasmodium falciparum 3D7 in whole red blood cells, using parasite LDH activity as an index of growth. Test compounds present at 2uM
# Type: functional
row,SMILES,Inhibition
1,O=C(O)C(F)(F)F.c1ccc2[nH]c(-c3ccc(-c4ccc(CNC5CC5)cc4)s3)nc2c1,91%
2,CCCN1CCC(c2c[nH]c3ccc(NC(=O)Nc4cccc(Cl)c4Cl)cc23)CC1,100%
3,O=C(NCC1CCN(Cc2cccc(C(F)(F)F)c2)C1)c1cc(-c2cccc(C(F)(F)F)c2)cs1.O=C(O)C(F)(F)F (stereo not drawn),100%
4,Cc1ccc(Nc2nc(N/N=C/c3ccccc3[N+](=O)[O-])nc(Nc3ccc([N+](=O)[O-])cc3)n2)cc1C,100%
5,COc1ccc(Nc2nc(NCc3ccc(-n4ccnc4)cc3)cc(-c3ccc(OC)cc3)n2)cc1,96%
6,CON(CCCN(C)C)C(=N)N.Cl,92%
7,O=C(Cc1c[nH]cn1)Nc1ccc(-c2cccc(-c3nc4cc(C(F)(F)F)ccc4[nH]3)c2)cc1,100%
8,O=C(c1ccc(O)c(-c2cc(Cl)cc(Cl)c2)c1)N(CCO)CCO,94%
9,O=C(Nc1cccc(OC2CCN(Cc3ccccc3)CC2)c1)c1ccc([N+](=O)[O-])cc1.O=C(O)C(F)(F)F,100%
10,CN(CCc1ccccc1)c1ncc(-c2ccccc2CNCc2ccccc2O)cn1,99%
11,Cc1[nH]c(C)c([N+](=O)[O-])c(=O)c1-c1ccc(Oc2ccc(OC(F)(F)F)cc2)cc1,97%
12,COc1ccc(S(=O)(=O)N(CC(=O)NN=C(C)c2cccs2)c2cc(C)cc(C)c2)cc1OC,97%
13,CC(C)NCc1cccc(-c2ccc(-c3nc4ccccc4[nH]3)cc2)c1.O=C(O)C(F)(F)F,100%
14,Cc1cnc(NCCc2ccc(F)cc2)nc1NCCC(=O)Nc1ccccc1.O=C(O)C(F)(F)F,89%
15,O=C(O)C(F)(F)F.OCC1CCN(Cc2cccc(-c3ccc(-c4nc5cc(C(F)(F)F)ccc5[nH]4)s3)c2)CC1,99%
16,COc1cc(Nc2ccc3cc(S(=O)(=O)N4CCCCC4C)ccc3n2)cc(OC)c1OC (stereo not drawn),88%
17,Cc1cccc2nc(-c3ccc(-c4cccc(NC(=O)C(C)CN5CCN(C)CC5)c4)s3)[nH]c12 (stereo not drawn),97%
18,Nc1cc(/C=C/c2ccc([N+](=O)[O-])s2)nc2ccccc12,98%
19,COc1cc2c(cc1OC)C(C(=O)Nc1cc(OC)c(OC)c(OC)c1)C(c1ccc(SC)cc1)N(C)C2=O (stereo not drawn),97%
20,NC1=NC2(CCCCC2)N(OCCCCCCc2ccccc2)C(N)=N1,100%

row,SMILES,Inhibition
1,N#Cc1ccc(N2C[C@@H](OCc3ccccc3)C[C@H]2C(=O)NCCC(c2ccccc2)c2ccccc2)c2ccccc12,93%
2,CCOc1cc2ncnc(Nc3ccc(OCc4c(F)cccc4F)c(OC)c3)c2cc1OCC.Cl,96%
3,Nc1ncc(-c2ccc3nccc(-c4ccncc4)c3c2)cc1S(=O)(=O)N1CCCCC1,100%
4,Cc1ccc(CNC(=O)c2ccc(CN3CCCN(Cc4ccsc4)CC3)cc2)cc1.O=C(O)C(F)(F)F,93%
5,Cc1cccc(Nc2nc3nonc3nc2Nc2cccc(Cl)c2Cl)c1C,91%
6,Clc1cccc(-c2nc(Nc3ccnc(-c4ccc(CN5CCOCC5)cc4)c3)c3ccccc3n2)c1,100%
7,Cc1ccc(Nc2cc(C)nn2-c2nc(C)cc(O)n2)cc1,97%
8,Cc1ccc(CN2CCCN(Cc3cccc(C(=O)Nc4ccc(C(C)(C)C)cc4)c3)CC2)s1.O=C(O)C(F)(F)F,85%
9,C=CCc1ccc(C[C@H](NC(=O)OC(C)(C)C)C(=O)OC)cc1,98%
10,COc1cccc(Nc2c(C(N)=O)cnc3ccc(-c4ccc([S+](C)[O-])cc4)cc23)c1.O=C(O)C(F)(F)F (stereo not drawn),96%
11,CC(CC(=O)NCC1(c2ccc(F)cc2Cl)CCOCC1)C(=O)c1ccc(Cl)cc1 (stereo not drawn),99%
12,Cc1cc(N2CCCC2)nc(Nc2ccc(NC(=O)C3CCCC3)cc2)n1,100%
13,CC1CCCC(C)N1C[C@@H](O)CNS(=O)(=O)c1cccc(C(F)(F)F)c1.Cl (stereo partly drawn),99%
14,COCCN1CCC(C(=O)NCC(C)(C)c2nc(-c3ccc(Br)c(O)c3)c(-c3ccncc3)[nH]2)CC1.Cl,99%
15,CCN(CC)CCN(Cc1ccc(-c2ccc(C(F)(F)F)cc2)cc1)C(=O)Cn1c(CCc2ccc(F)c(F)c2)cc(=O)c2ccccc21.O=C(O)C(O)C(O)C(=O)O,95%
16,CC(C)(C)c1ccccc1OC(=O)c1ccccc1,95%
17,O=C(O)C(F)(F)F.OCCN1CCN(Cc2ccc(-c3ccc(-c4nc5ccccc5[nH]4)cc3)cc2)CC1,100%
18,O=C(N[C@H]1CCN(Cc2ccc(OC3CCN(Cc4ccccc4)CC3)c(Cl)c2)C1)c1ccc(Cl)c(Cl)c1.O=C(O)C(F)(F)F,99%
19,Cn1nccc1C(=O)NCCNCc1ccc(-c2cccc(-c3nc4ccccc4[nH]3)c2)cc1.O=C(O)C(F)(F)F,100%

# Test system: Plasmodium falciparum
# Assay: GSK_TCMDC: Inhibition of Plasmodium falciparum Dd2 in whole red blood cells, using parasite LDH activity as an index of growth. Test compounds present at 2uM
# Type: functional
row,SMILES,Inhibition
1,O=C(O)C(F)(F)F.c1ccc2[nH]c(-c3ccc(-c4ccc(CNC5CC5)cc4)s3)nc2c1,19%
2,CCCN1CCC(c2c[nH]c3ccc(NC(=O)Nc4cccc(Cl)c4Cl)cc23)CC1,17%
3,O=C(NCC1CCN(Cc2cccc(C(F)(F)F)c2)C1)c1cc(-c2cccc(C(F)(F)F)c2)cs1.O=C(O)C(F)(F)F (stereo not drawn),74%
4,Cc1ccc(Nc2nc(N/N=C/c3ccccc3[N+](=O)[O-])nc(Nc3ccc([N+](=O)[O-])cc3)n2)cc1C,81%
5,COc1ccc(Nc2nc(NCc3ccc(-n4ccnc4)cc3)cc(-c3ccc(OC)cc3)n2)cc1,25%
6,CON(CCCN(C)C)C(=N)N.Cl,0%
7,O=C(Cc1c[nH]cn1)Nc1ccc(-c2cccc(-c3nc4cc(C(F)(F)F)ccc4[nH]3)c2)cc1,95%
8,O=C(c1ccc(O)c(-c2cc(Cl)cc(Cl)c2)c1)N(CCO)CCO,62%
9,O=C(Nc1cccc(OC2CCN(Cc3ccccc3)CC2)c1)c1ccc([N+](=O)[O-])cc1.O=C(O)C(F)(F)F,2%
10,CN(CCc1ccccc1)c1ncc(-c2ccccc2CNCc2ccccc2O)cn1,94%
11,Cc1[nH]c(C)c([N+](=O)[O-])c(=O)c1-c1ccc(Oc2ccc(OC(F)(F)F)cc2)cc1,97%
12,COc1ccc(S(=O)(=O)N(CC(=O)NN=C(C)c2cccs2)c2cc(C)cc(C)c2)cc1OC,43%
13,CC(C)NCc1cccc(-c2ccc(-c3nc4ccccc4[nH]3)cc2)c1.O=C(O)C(F)(F)F,66%
14,Cc1cnc(NCCc2ccc(F)cc2)nc1NCCC(=O)Nc1ccccc1.O=C(O)C(F)(F)F,17%
15,O=C(O)C(F)(F)F.OCC1CCN(Cc2cccc(-c3ccc(-c4nc5cc(C(F)(F)F)ccc5[nH]4)s3)c2)CC1,90%
16,COc1cc(Nc2ccc3cc(S(=O)(=O)N4CCCCC4C)ccc3n2)cc(OC)c1OC (stereo not drawn),78%
17,Cc1cccc2nc(-c3ccc(-c4cccc(NC(=O)C(C)CN5CCN(C)CC5)c4)s3)[nH]c12 (stereo not drawn),75%
18,Nc1cc(/C=C/c2ccc([N+](=O)[O-])s2)nc2ccccc12,48%
19,COc1cc2c(cc1OC)C(C(=O)Nc1cc(OC)c(OC)c(OC)c1)C(c1ccc(SC)cc1)N(C)C2=O (stereo not drawn),64%
20,NC1=NC2(CCCCC2)N(OCCCCCCc2ccccc2)C(N)=N1,69%

row,SMILES,Inhibition
1,N#Cc1ccc(N2C[C@@H](OCc3ccccc3)C[C@H]2C(=O)NCCC(c2ccccc2)c2ccccc2)c2ccccc12,96%
2,CCOc1cc2ncnc(Nc3ccc(OCc4c(F)cccc4F)c(OC)c3)c2cc1OCC.Cl,60%
3,Nc1ncc(-c2ccc3nccc(-c4ccncc4)c3c2)cc1S(=O)(=O)N1CCCCC1,100%
4,Cc1ccc(CNC(=O)c2ccc(CN3CCCN(Cc4ccsc4)CC3)cc2)cc1.O=C(O)C(F)(F)F,0%
5,Cc1cccc(Nc2nc3nonc3nc2Nc2cccc(Cl)c2Cl)c1C,95%
6,Clc1cccc(-c2nc(Nc3ccnc(-c4ccc(CN5CCOCC5)cc4)c3)c3ccccc3n2)c1,65%
7,Cc1ccc(Nc2cc(C)nn2-c2nc(C)cc(O)n2)cc1,95%
8,Cc1ccc(CN2CCCN(Cc3cccc(C(=O)Nc4ccc(C(C)(C)C)cc4)c3)CC2)s1.O=C(O)C(F)(F)F,4%
9,C=CCc1ccc(C[C@H](NC(=O)OC(C)(C)C)C(=O)OC)cc1,98%
10,COc1cccc(Nc2c(C(N)=O)cnc3ccc(-c4ccc([S+](C)[O-])cc4)cc23)c1.O=C(O)C(F)(F)F (stereo not drawn),100%
11,CC(CC(=O)NCC1(c2ccc(F)cc2Cl)CCOCC1)C(=O)c1ccc(Cl)cc1 (stereo not drawn),91%
12,Cc1cc(N2CCCC2)nc(Nc2ccc(NC(=O)C3CCCC3)cc2)n1,81%
13,CC1CCCC(C)N1C[C@@H](O)CNS(=O)(=O)c1cccc(C(F)(F)F)c1.Cl (stereo partly drawn),2%
14,COCCN1CCC(C(=O)NCC(C)(C)c2nc(-c3ccc(Br)c(O)c3)c(-c3ccncc3)[nH]2)CC1.Cl,6%
15,CCN(CC)CCN(Cc1ccc(-c2ccc(C(F)(F)F)cc2)cc1)C(=O)Cn1c(CCc2ccc(F)c(F)c2)cc(=O)c2ccccc21.O=C(O)C(O)C(O)C(=O)O,26%
16,CC(C)(C)c1ccccc1OC(=O)c1ccccc1,2%
17,O=C(O)C(F)(F)F.OCCN1CCN(Cc2ccc(-c3ccc(-c4nc5ccccc5[nH]4)cc3)cc2)CC1,58%
18,O=C(N[C@H]1CCN(Cc2ccc(OC3CCN(Cc4ccccc4)CC3)c(Cl)c2)C1)c1ccc(Cl)c(Cl)c1.O=C(O)C(F)(F)F,11%
19,Cn1nccc1C(=O)NCCNCc1ccc(-c2cccc(-c3nc4ccccc4[nH]3)c2)cc1.O=C(O)C(F)(F)F,87%
